For four compounds, Potency and outcome results are on record in PubChem BioAssay (NCATS).

The target of test [1] is Cytochrome P450 3A4 (Homo sapiens) (UniProt P08684). The experiment in a line: qHTS Assay for Inhibitors and Substrates of Cytochrome P450 3A4 (AID 884). Also: nearly all actives have a fitted effect of over 50% in size. Also: potency is read from the fitted curve at half-maximal effect. In outline:
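Luminescent readout of luciferin produced by CYP3A4 (20 nM) dealkylation of Luciferin-PPXE, 25 uM (its KM). NADPH-driven reaction ran 60 min at RT after 10 min compound preincubation; data scaled to 57 uM ketoconazole as 100% inhibition.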

Test [2] in a line: Confirmation and Secondary Assay for Modulators of Hemoglobin Beta Chain Splicing at IVS2 654 locus (AID 910).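 Also: per-well total GFP intensity by laser scanning cytometry after 2-day treatment.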 In outline: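 HeLa cells stably carrying EGFP interrupted by mutant beta-globin IVS2-654 intron (CMV-driven) were treated with compound for 2 days at 37C; corrected splicing was scored as total peak GFP intensity per well (488 nm excitation, 500-520 nm emission).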
Test [3] can be described thus: Confirmation and Secondary Assay for Modulators of Hemoglobin Beta Chain Splicing at IVS2 705 locus (AID 930).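 Also: HeLa cells stably expressing the EGFP-705 splicing reporter; GFP fluorescence per well restored by corrected splicing of the IVS2-705 intron in EGFP; series mostly up to about 46 µM.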 In outline:
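First, HeLa EGFP-705 cells are seeded at 500/well in Optimem with 2% FCS and left overnight. Next, compound or DMSO is added for 2 days. Finally wells are laser-scanned and total peak GFP intensity scored.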

In test [4] the target is Cytochrome P450 3A4 (Homo sapiens) (UniProt P08684). The experiment in a line: qHTS Assay for Activators of Cytochrome P450 3A4 (AID 885). Also: nearly all actives have a fitted effect of over 65% in size. In short, it runs like this:
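Using 20nM recombinant human CYP3A4 in potassium phosphate (200mM), substrate Luciferin-PPXE at 25uM, luminescent luciferin detection followed a 60-min RT NADPH reaction; data scaled to 57 uM ketoconazole.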
Background: Quantitative high-throughput screening tests each substance at several concentrations.

The target of test [5] is Alpha-galactosidase (Coffea arabica) (UniProt Q42656). The experiment in a line: Counterscreen for Glucocerebrosidase Inhibitors: qHTS Assay for Coffee Bean alpha-Galactosidase at pH 4.5 (AID 957). Also: series mostly up to about 77 µM. In outline: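 Fluorogenic qHTS at pH 4.5 (citrate buffer with Tween-20): 2 nM enzyme, 80 uM 4-MU-alpha-galactoside substrate, compound titrated 0.7 nM to 77 uM, 20 min room temperature. Glycine/NaOH stop; 4-MU read Ex 365/Em 440; Hill-equation AC50 against no-enzyme and enzyme controls.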
Sequence of Alpha-galactosidase (Coffea arabica) (Q42656 whole entry, looked up): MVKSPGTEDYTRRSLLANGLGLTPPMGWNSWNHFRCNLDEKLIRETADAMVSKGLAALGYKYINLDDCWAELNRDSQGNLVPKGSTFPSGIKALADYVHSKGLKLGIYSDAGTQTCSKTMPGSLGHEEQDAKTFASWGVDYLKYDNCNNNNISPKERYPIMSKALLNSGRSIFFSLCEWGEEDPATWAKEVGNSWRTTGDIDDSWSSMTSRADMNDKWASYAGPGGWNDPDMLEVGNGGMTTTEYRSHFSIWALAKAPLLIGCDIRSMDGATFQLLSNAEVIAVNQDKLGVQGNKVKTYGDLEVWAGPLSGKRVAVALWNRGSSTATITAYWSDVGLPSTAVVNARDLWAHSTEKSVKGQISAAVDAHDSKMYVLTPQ
For orientation: Counterscreens check selectivity or assay interference.

Test [6] shares this target. The experiment in a line: Counterscreen for Glucocerebrosidase Inhibitors: qHTS Assay for Coffee Bean alpha-Galactosidase at pH 5.9 (AID 998). In outline: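 In 50 mM citric acid pH 5.9 with 0.005% Tween-20, coffee bean enzyme hydrolyses 80 uM 4-MU alpha-D-galactopyranoside over 20 min at RT. Activity is normalized to controls; AC50 comes from Hill-modelled concentration-response data.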

The structures appear in SMILES notation. Results filed as inconclusive are left out. Where a call stands in place of a potency, no number is given. Active and inactive are the calls of the source. Calls follow the shape of the dose curve; as a rule, active = well fitted curve in the direction sought with a large enough effect; inconclusive = small, poorly fitted or top-dose-only effect, or another doubt; inactive = no such curve, though single readings can be large; an effect the other way counts as inactive or inconclusive.

Sequence of Cytochrome P450 3A4 (Homo sapiens) (P08684 whole entry, looked up): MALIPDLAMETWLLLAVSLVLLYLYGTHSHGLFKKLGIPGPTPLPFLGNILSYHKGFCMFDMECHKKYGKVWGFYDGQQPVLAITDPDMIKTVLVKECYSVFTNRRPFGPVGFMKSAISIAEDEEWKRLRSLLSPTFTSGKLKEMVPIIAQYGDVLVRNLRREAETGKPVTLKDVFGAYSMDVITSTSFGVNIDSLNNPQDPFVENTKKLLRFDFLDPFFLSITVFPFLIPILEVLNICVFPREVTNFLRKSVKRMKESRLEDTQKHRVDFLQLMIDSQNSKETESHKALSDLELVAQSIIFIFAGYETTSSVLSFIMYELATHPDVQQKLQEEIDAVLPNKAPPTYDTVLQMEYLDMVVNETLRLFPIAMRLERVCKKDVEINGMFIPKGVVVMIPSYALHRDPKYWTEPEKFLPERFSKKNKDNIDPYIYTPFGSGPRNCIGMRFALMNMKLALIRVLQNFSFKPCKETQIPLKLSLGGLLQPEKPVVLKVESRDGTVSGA

In the case of `CC1(C)C(C(Cl)Cl)C2(Cl)C(Cl)C(Cl)C1(Cl)C2(Cl)Cl` (stereo not given), the Potency in test [1] was 7.94 µM (active). For the same compound, the Potency result in test [2] is “inactive”. The result in test [3] was inactive.
On to `CCC(C(=O)C(C)C(O)C(C)CCc1ccc(C)c(O)c1C(=O)O)C1OC(CC)(C2CC[C@@](O)(CC)C(C)O2)CC1C` (stereo not given in full), for which, in test [4], the Potency result is “inactive”.
Turning to `OC[C@@H]1O[C@@H](n2cnc3cncnc32)[C@@H](O)[C@H]1O`, the Potency result in test [1] was “inactive”. The compound was classed as inactive in test [5] and in test [6].
As to `CCCCCCCCCCCCCC(=O)OC1C(C)[C@@]2(O)C(C=C(CO)C[C@]3(O)C(=O)C(C)=C[C@H]23)[C@@H]2C(C)(C)[C@]12OC(C)=O` (stereo not given in full), the Potency result in test [1] and in test [2] was “inactive” each time. Moreover, the compound was called inactive in test [3].
